The source of these data is ChEMBL document CHEMBL3988442, “University of Dundee, Small-Polar-MMV Screening Library” (2021).

For assay [1], the target named is T1, Aspartate--tRNA(Asp/Asn) ligase (Mycobacterium tuberculosis (strain ATCC 25618 / H37Rv)) (UniProt P9WFW3). Further: in the data most compounds retested in dose-response had high values.
T1 sequence (whole entry): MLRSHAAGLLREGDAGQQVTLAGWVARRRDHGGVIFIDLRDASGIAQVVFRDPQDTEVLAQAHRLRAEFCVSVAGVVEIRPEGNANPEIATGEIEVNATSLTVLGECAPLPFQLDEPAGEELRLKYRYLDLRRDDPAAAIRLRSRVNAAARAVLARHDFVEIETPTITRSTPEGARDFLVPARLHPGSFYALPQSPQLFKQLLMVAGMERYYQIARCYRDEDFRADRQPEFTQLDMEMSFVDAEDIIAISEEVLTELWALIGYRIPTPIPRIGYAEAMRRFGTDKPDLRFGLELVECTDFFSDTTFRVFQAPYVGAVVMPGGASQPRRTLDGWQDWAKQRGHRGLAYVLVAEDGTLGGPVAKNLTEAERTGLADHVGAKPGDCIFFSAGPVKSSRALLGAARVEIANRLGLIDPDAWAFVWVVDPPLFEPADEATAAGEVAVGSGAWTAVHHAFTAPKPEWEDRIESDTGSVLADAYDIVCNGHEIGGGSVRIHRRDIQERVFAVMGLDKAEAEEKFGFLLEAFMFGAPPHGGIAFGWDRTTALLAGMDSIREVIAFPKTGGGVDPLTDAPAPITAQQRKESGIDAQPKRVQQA
Description: Assay for Asp RNA synthetase-1 from Mycobacterium tuberculosis. The note with it: 30 µM. It counts as functional. More on the design: scale not given: direction of the effect not stated beside the values.

The target of assay [2] is Shiga toxin 2 (Escherichia coli O157:H7) (UniProt P09385+P09386). Description: E. coli 0.157:H7 Shiga Toxin SOP - stx2 screening assay. It counts as functional. More on the design: scale not given: direction of the effect not stated beside the values. The note with it: 30 µM.

Turning to `CCn1ccnc1CN1CCN(C(C)C(=O)N2CCC(C)CC2)CC1` (configuration not stated), the Percent Effect is -3.5% in assay [1] and -22.7% in assay [2].
Take `O=C(NCCn1ccnc1)NCC(c1ccco1)N1CCCCC1` (configuration not stated): the results for the Percent Effect in assay [1] and in assay [2] were 1.79% and 22.2%, respectively.
In the case of `CC1=Nc2c(c(=O)[nH]n2C(C)C)C(c2cccs2)S1` (configuration not stated), the Percent Effect in assay [1] worked out at 7.78%; in assay [2] it was 5.29%.
On to `Cc1nc(CN2CCCC(NCc3c(C)nc4sccn34)C2)no1` (configuration not stated), for which the results for the Percent Effect in assay [1] and in assay [2] were 2.46% and -20.2%, respectively.
Turning to `COCC1CN(C(=O)CNC(C)=O)Cc2ncnn2C1` (configuration not stated), the Percent Effect in assay [1] is 0.773%; in assay [2] it was -26.6%.
Take `O=C(NS(=O)(=O)c1ccccc1Cl)c1cccc2c1OCCO2`: the Percent Effect in assay [1] was -6.15%; in assay [2], -2.92%.
Turning to `CN(C)S(=O)(=O)N1CCC(Oc2cnccn2)CC1`, the Percent Effect is -9.05% in assay [1] and -9.23% in assay [2].
For `COc1cccc(C(=O)NCC(O)c2cccs2)c1` (configuration not stated), the figures for the Percent Effect in assay [1] and in assay [2] were -4.63% and 2.93%, respectively.
On to `CCOC(=O)c1sc2ccsc2c1CNC(=O)C(C)(C)C#N`, for which the Percent Effect in assay [1] stood at 0.67%; in assay [2], 16.1%.
With `Cc1nc(CN2CCCC2c2nc(C(C)C)no2)cs1` (configuration not stated), the Percent Effect in assay [1] is -4.9%; in assay [2], 12.9%.
Take `Cc1ccccc1C1(C(=O)NCCN2CCCC2)CCOCC1`: the values for the Percent Effect in assay [1] and in assay [2] were 11.1% and 12.4%, respectively.
As to `CS(=O)(=O)N1CCN(CC(O)COc2ccc(F)cc2)CC1` (configuration not stated), the Percent Effect in assay [1] was 1.99%; in assay [2] it was 26.7%.
As for `CN1C(=O)C(C)(C)COc2cc(NS(=O)(=O)Cc3ccccc3)ccc21`, the Percent Effect in assay [1] is -4.77%; in assay [2], 14.9%.
With `Cc1nccn1-c1cc(CNC(=O)CCC2CCCO2)ccn1` (configuration not stated), the values for the Percent Effect in assay [1] and in assay [2] were 2.98% and 2.2%, respectively.
In the case of `Cc1cnn(CC2CCCN2Cc2cc(=O)n3ccccc3n2)c1` (configuration not stated), the Percent Effect in assay [1] turned out to be 2.04%; in assay [2] it was 2.37%.
Take `Cc1cccc(COC[C@]23COC[C@H]2CN(C(=O)c2ccsc2)C3)n1`: the Percent Effect in assay [1] stood at 1.56%; in assay [2] it was 7.59%.
Turning to `CN(c1ccncn1)C1CC2(CCN(C(=O)c3ccsc3)C2)C1` (configuration not stated), the figures for the Percent Effect in assay [1] and in assay [2] were -8.13% and -32.2%, respectively.
Consider `CN1CC(c2ccccc2)CC12CCN(C(=O)c1c(Cl)cnn1C)CC2` (configuration not stated), for which the Percent Effect was -1.22% in assay [1] and 17% in assay [2].
For `CS(=O)(=O)c1ccc(CNCC2CCN(CCO)CC2)cc1`, the figures for the Percent Effect in assay [1] and in assay [2] were 9.49% and -31.9%, respectively.
As to `c1ccc(CN2CCc3ncnc(-c4ccsc4)c3CC2)nc1`, the Percent Effect in assay [1] is 0.199%; in assay [2], -6.45%.
In the case of `CSC(C)C(=O)NCCCc1cc(N)n(-c2ccccc2)n1` (configuration not stated), the Percent Effect is -3.65% in assay [1] and -1.83% in assay [2].
Regarding `Cc1cnn(CC2CN(Cc3cccc(C(=O)N(C)C)c3)CCO2)c1` (configuration not stated), the Percent Effect in assay [1] was 2.43%; in assay [2] it was -24.4%.
On the same counts, the results for `CCN1CCN(C(=O)CCc2c(C)noc2Cl)CC1` are 0.983% and 28.8%.
Consider `Cn1cc(CC2CCN(C(=O)NCCc3cccc(O)c3)C2)cn1` (configuration not stated), for which the figures for the Percent Effect in assay [1] and in assay [2] were -5.03% and -12.2%, respectively.
`Cn1ccc(CN2CCC(CO)CC2)cc1=O`: the Percent Effect in assay [1] is -0.422%; in assay [2] it was -5.61%.
For `O=C(NC1CCC1)[C@@H]1C[C@@H]2CCN(Cc3cccs3)C[C@@H]2O1`, the Percent Effect in assay [1] is -2.46%; in assay [2] it was -16.7%.
For the molecule `CCOCC1CN(Cc2ccc(OC)cc2)Cc2nn(C)cc21` (configuration not stated), the values for the Percent Effect in assay [1] and in assay [2] were 11.4% and -5.58%, respectively.
The corresponding values for `COc1cccc(N2CCN(CC(O)c3cc(C)ccc3C)CC2)c1` (configuration not stated) are 9.16% and -19.7%.
`COCCCN1CCCN(C(C)C(=O)Nc2ccnn2C(C)C)CC1` (configuration not stated): the Percent Effect in assay [1] was -3.7%; in assay [2], 11.2%.
Consider `Cc1n[nH]c(C)c1NC(=O)CN1CCCC(CNC(=O)C(C)(C)C)C1` (configuration not stated), for which the Percent Effect in assay [1] was -4.35%; in assay [2] it was 19.6%.
With `CN(C)c1cc(C(=O)N2CCN(c3cnccn3)CC2)ccn1`, the Percent Effect is -1.5% in assay [1] and 3.8% in assay [2].
As to `CCC(CC)C(CNC(=O)Nc1cc(C)nn1C)N1CCOCC1` (configuration not stated), the Percent Effect in assay [1] is -8.48%; in assay [2], -29.4%.
`CCN1Cc2c(C(=O)NCC3CC3)ncn2-c2ccccc2S1(=O)=O`: the Percent Effect in assay [1] was -3.35%; in assay [2], 8.11%.
On to `O[C@]1(c2ccccn2)CC[C@@H]2CN(Cc3cccc4ncccc34)C[C@@H]21`, for which the Percent Effect in assay [1] was 0.581%; in assay [2] it was -21.3%.
The corresponding values for `COc1c(CNCc2ccc(C(=O)NC3CC3)cc2)c(C)nn1C` are -3.68% and -14.2%.
Take `Cc1ncc2c(n1)CCN(Cc1nc3ccccc3o1)C2`: the results for the Percent Effect in assay [1] and in assay [2] were 6.98% and -21.4%, respectively.
In the case of `Cc1cc(CN2CCN(C(=O)NC(C)c3cccnc3)CC2)on1` (configuration not stated), the Percent Effect was -1.43% in assay [1] and 24.6% in assay [2].
Take `CN(Cc1ccsc1)C(=O)CS(=O)(=O)Cc1ccc(Cl)c(Cl)c1`: the values for the Percent Effect in assay [1] and in assay [2] were 3.95% and 41.2%, respectively.
Consider `CC(C)Oc1ccccc1CNC(=O)N1CCC(n2cncn2)CC1`, for which the Percent Effect in assay [1] is -5.72%; in assay [2], -31.1%.
On the same counts, the results for `COC(=O)CCC(=O)N1CCc2[nH]nc(-c3ccc4c(c3)OCO4)c2C1` are -1.06% and -8.22%.
Turning to `Cc1ccc2c(ccn2CCC(=O)O)c1`, the results for the Percent Effect in assay [1] and in assay [2] were 0.776% and -8.69%, respectively.
Take `CN(C)C(=O)c1ccc2c(c1)N(C)C(CC(=O)NCCC(C)(C)C)CO2` (configuration not stated): the Percent Effect in assay [1] was found to be 0.279%; in assay [2], 5.86%.
For the molecule `Cn1c(CN2CCCC2c2noc(C3CC3)n2)cc(=O)n(C)c1=O` (configuration not stated), the results for the Percent Effect in assay [1] and in assay [2] were -4.22% and -7.03%, respectively.
Regarding `CC(=O)Nc1nc(C(=O)N2CCCC(n3ccnc3)C2)cs1` (configuration not stated), the Percent Effect in assay [1] was -1.21%; in assay [2], 0.121%.
As to `CCCc1ncc(C(=O)N2CCOC(c3nc(C)n[nH]3)C2)s1` (configuration not stated), the Percent Effect in assay [1] is 0.888%; in assay [2] it was 2.31%.
Regarding `Cc1nc(C)n(CC2CCCCN2CCC(=O)Nc2cc(C)on2)n1` (configuration not stated), the Percent Effect in assay [1] was -3.42%; in assay [2] it was 5.91%.
